Drawing on PubChem BioAssay AID463173 (ICCB-Longwood Screening Facility, Harvard Medical School, 2010), this text covers survival for 59 compounds.

Each structure is given as a SMILES string. Out of some 52,000 compounds screened, about 1,700 (3.3%) were called active. Cut-off read from the data, not from the text of the source: active = survival mostly below about 52% (no sharp cut-off); inactive = mostly above about 56%. Many of the other results were omitted from the sample, so actives are more common in it than they were.

The experiment concerns Wild type. Briefly: S. aureus survival, RN4220 and DeltatarO strains – OD600, teichoic acid synthesis inhibitors, primary screen (AID 463173). The note with it: S. aureus RN4220 wild type/DeltatarO growth, OD600, 18 h, hits give low values, screened at 18.75 µg/mL (by protocol).
As for `COc1ccccc1N1CCN(c2ncnc3c2nnn3C)CC1`, the survival was 129% (inactive).
On to `O=C(COc1ccc(Cl)cc1)Nc1nnc(S(=O)(=O)N2CCc3ccccc32)s1`, for which the survival is 12% (active).
`O=c1[nH]c(SCc2cccc(Cl)c2)nc2c1CCC2`: the survival is 91% (inactive).
The same measure for `CC1CCCCN1CC(=O)N1CCCc2c1c(=O)oc1ccc(OCc3ccccc3)cc21` (centres undefined): 43% (inactive); for `OCc1cnc(SCc2ccc(F)cc2)n1Cc1ccc(F)cc1`: 85% (inactive); for `CCOc1ccccc1NC(=O)N1CCC(N2CCN(Cc3ccccc3)C(=O)C2=O)CC1`: 68% (inactive).
As for `COc1cc(Cl)c(C)cc1Nc1nc2ccccc2n2cnnc12`, the survival was 127% (inactive).
The value for `CN(C)c1ccc(/C=C/c2nc(-c3ccccc3O)n(-c3ccccc3)n2)cc1` was 46% (inactive).
The value for `Cc1ccc2cccc(NC(=O)c3ccc(-c4cc(Cl)ccc4Cl)o3)c2n1` was 71% (inactive); that for `COC(=O)c1ccc(NC(=O)Cn2nc(C(=O)Nc3ccc(C)cc3)ccc2=O)cc1` was 85% (inactive); that for `Cc1cccc(Cn2c(-c3ccccc3)nc3ccccc32)c1` was 26% (active).
The value for `N#Cc1nc(COc2ccccc2Cl)oc1NCCc1ccccc1` was 25% (inactive).
Regarding `Cn1cnc2c(=O)oc3ccc(S(=O)(=O)N4CCN(c5cccc(Cl)c5)CC4)cc3c21`, the survival is -6% (active).
The same measure for `CCOc1ccc(NC(=O)C2CCN(S(=O)(=O)c3c(C)noc3/C=C/c3ccco3)CC2)cc1`: 73% (inactive); for `CCOc1ccc(OCC)c(NC(=O)c2cnn(-c3ccc(F)cc3)c2C2CCN(C(=O)OC(C)(C)C)CC2)c1`: 14% (active).
The value for `COc1ccc(-c2noc(COc3ccc(Br)cc3C)n2)cc1OC` was 11% (active); that for `COc1ccc(S(=O)(=O)N(C)Cc2nc(-c3cccc(C)c3)no2)cc1` was 74% (inactive).
The value for `Cc1ccc(Cl)cc1N1CCN(S(=O)(=O)c2ccc3c(c2)CC(=O)N3C)CC1` was 113% (inactive).
Regarding `O=S1(=O)C=C(Sc2nnnn2-c2ccccc2)c2ccccc21`, the survival was -1% (active).
With `COc1ccc(Cl)cc1NC(=O)c1cnc(SC)nc1-c1ccccc1`, the survival was 22% (inactive).
The same measure for `Cc1nc2ccccc2c(=O)n1CC(C)C`: 106% (inactive); for `CCOc1ccc(/C=C/C(=O)Nc2sc3c(c2C(=O)OC)C(C(=O)OC)CC3)cc1` (centres undefined): 75% (inactive); for `CCOc1ccc(-c2cc(-c3nc(-c4cc(OC)c(OC)c(OC)c4)no3)[nH]n2)cc1`: 123% (inactive).
For `Cc1nc2ccccn2c(=O)c1NC(=O)c1ccccc1Cl`, the survival is 129% (inactive).
The same measure for `O=[N+]([O-])c1ccc(S(=O)(=O)NCc2nc3cccnc3n2Cc2ccccc2Cl)cc1`: 74% (inactive).
For the compound `O=C(C1CCN(c2ncnc3c2nc2n3CCCCC2)CC1)N1CCN(c2ccc(Cl)cc2)CC1`, the survival is 55% (inactive).
With `CC1CCN(S(=O)(=O)c2cc(C(=O)N3CCN(c4ccccc4F)CC3)n(C)c2)CC1`, the survival is 65% (inactive).
As for `CCc1ccc(NC(=O)[C@H](CSCc2ccccc2)N2Cc3ccccc3C2=O)cc1`, the survival is 79% (inactive).
As to `CCOc1ccc(-n2c(SCC(=O)Nc3ccc(F)cc3)nc3c([nH]c4ccccc43)c2=O)cc1`, the survival is 88% (inactive).
Regarding `CC(C)(C)n1cnc2cc(NS(=O)(=O)c3ccccc3)ccc21`, the survival was 112% (inactive).
The value for `Fc1ccc(-c2noc3ncnc(NCC4CCN(Cc5ccc(Cl)cc5)CC4)c23)cc1` was 81% (inactive).
The value for `Cc1cc(C)cc(N(CC(=O)Nc2c(C)cc(C)cc2C)S(=O)(=O)c2c(C)nn(C)c2C)c1` was -6% (active); that for `CCCCCOc1ccccc1Cn1c(=O)oc2ccc(C)cc21` was 15% (active); that for `CCOc1ccc(C(=O)NCCc2sc(-c3ccc(OC)c(OC)c3)nc2C)cc1` was 129% (inactive).
With `CC1(C)CC(=O)c2cc(-c3nc(-c4ccc(Cl)cc4)cs3)c(=O)n(-c3ccc(Cl)cc3)c2C1`, the survival is 67% (inactive).
The value for `CC(NC(=O)c1cc(-c2ccc(Cl)cc2)on1)c1ccccc1` (centres undefined) was 140% (inactive).
The same measure for `CCn1c(=O)c2cc(C(=O)N(CC(C)C)CC(C)C)sc2c2ccccc21`: -1% (active).
Regarding `CC1CCN(c2nc3c(-c4cccc(Br)c4)nnn3c3ccccc23)CC1`, the survival was 85% (inactive).
As to `CC(=O)c1cc2c(cc1N/C(=N/S(=O)(=O)c1ccc(Cl)cc1)c1ccc(F)cc1)OCO2`, the survival was 80% (inactive).
The same measure for `CCCCNC(=O)c1cc(-c2ccc(OC)cc2)nc2n[nH]c(-c3cccc([N+](=O)[O-])c3)c12`: 80% (inactive); for `COc1ccc(-c2cn3nc(N4CCCC(C(=O)Nc5ccccc5OC)C4)sc3n2)cc1` (centres undefined): 135% (inactive).
The same measure for `Cc1ccccc1Nc1nc(N)c(C(=O)c2ccccc2Cl)s1`: 101% (inactive).
The value for `COC(=O)c1sccc1S(=O)(=O)N(CC(=O)Nc1cc(F)ccc1F)c1ccc(C)c(C)c1` was 133% (inactive).
On to `CCC1CCCCN1C(=O)CSc1nc(-c2ccc(OC)cc2)cc(C(F)(F)F)n1` (centres undefined), for which the survival is -6% (active).
For `Cc1cccc(-c2nc3ccccc3o2)c1`, the survival is 119% (inactive).
With `COc1ccccc1NC(=O)CSc1ncc(CO)n1Cc1ccc(F)cc1`, the survival is 121% (inactive).
With `CCOc1ccc(NCc2nc3ccccc3n2CCOc2ccc(C)cc2)cc1`, the survival is -20% (active).
With `COc1ccc(Oc2nc3c(c(=O)n(C)c(=O)n3C)n2Cc2ccccc2Cl)cc1`, the survival was 75% (inactive).
The value for `Cc1ccc(C)c(Cn2c(C(C)NC(=O)c3ccccc3)nc3ccccc32)c1` (centres undefined) was 88% (inactive).
In the case of `COc1ccc(C(=O)c2cn(CC(=O)Nc3cc(C)ccc3C)c3nc(C)ccc3c2=O)cc1`, the survival is 146% (inactive).
As to `CCOC(=O)CN(Cc1ccccc1)C(C(=O)NC1CCCCC1)c1ccccc1` (centres undefined), the survival was -2% (active).
The value for `COCCCNC(=O)c1ccc2nc(CCc3ccccc3)oc2c1` was 88% (inactive).
The same measure for `CCN1CCC(N(Cc2ccc3c(c2)OCO3)C(=O)Nc2cccc(C)c2C)CC1`: 83% (inactive).
The same measure for `Cc1ccc2nc(-c3ccncc3)c(Nc3ccccc3C)n2c1`: 101% (inactive); for `COc1ccccc1NC(=O)CSC1=Nc2ccccc2N=C(c2ccc(F)cc2)C1`: 71% (inactive).
In the case of `Oc1ccccc1-c1nc2cnccn2c1Nc1ccc(Cl)cc1`, the survival was -16% (active).
The value for `CCCCOC(=O)c1cccc(NC(=O)c2cc3ccccc3o2)c1` was 0% (active).
Regarding `COc1ccc(CCNC(=O)CN2C(=O)COc3ccc(C)cc32)cc1OC`, the survival was 71% (inactive).
The same measure for `Cc1ccccc1CSc1nc2cc(C(=O)NC3CCCC3)ccc2c(=O)n1Cc1ccccc1`: 94% (inactive).
